The full ranking holds about 1,800 sequences; the median of “median log2 fold change of GCK-ALFA target abundance (FLAG IP / Myc IP barcode read proportion)” is about 0.14, and the lowest 2% start at about -0.84. The full list was thinned out, with the lowest values kept by preference.
T1: TRAF2, Q12933
T1 chain: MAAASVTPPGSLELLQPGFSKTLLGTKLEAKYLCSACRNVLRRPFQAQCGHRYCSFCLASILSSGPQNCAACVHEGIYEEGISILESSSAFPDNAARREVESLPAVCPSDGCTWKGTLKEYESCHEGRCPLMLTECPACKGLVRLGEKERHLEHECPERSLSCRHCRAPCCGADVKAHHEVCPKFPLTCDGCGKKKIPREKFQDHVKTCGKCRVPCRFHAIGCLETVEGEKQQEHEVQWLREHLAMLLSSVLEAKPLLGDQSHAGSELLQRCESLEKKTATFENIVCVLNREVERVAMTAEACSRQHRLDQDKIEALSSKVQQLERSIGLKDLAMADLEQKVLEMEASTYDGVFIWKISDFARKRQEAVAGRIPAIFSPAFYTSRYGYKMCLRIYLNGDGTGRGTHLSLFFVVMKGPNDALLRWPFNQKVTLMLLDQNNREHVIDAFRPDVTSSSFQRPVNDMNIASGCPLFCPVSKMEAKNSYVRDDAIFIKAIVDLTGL

B1: traf2_out_17_178_1659 (protein)
chain: NKEEARAEISAATDELIDLTEATADRLLAILEADGTASPEELAALREARRLGSATTTRALMEAAVPRSPRSAEVAALLDDFTKRSGELAKKIAEAYKKYE
B2: traf2_out_8_174_2574 (protein)
chain: SERERLRIVSEVLTEFADILDEAEERLEALKDLPLEELRKESQKILDEALKRIDEIEERRVKEVDEETAELIRRAARSAKQQLRNMVEGTIKRKELREKA
B3: traf2_out_11_169_824 (protein)
chain: AEAERNRKINDKALELNDKAKEKLKEFALELAKKAGLDVEEVKAIFEKHKGASLSAIAAALIEYFRSKGKEEEAEAVLKKYEELKDEINKEMAKFLKELE
B4: traf2_out_12_165_941 (protein)
chain: SMRERTEEIVRRAEEEIRRIADAAIAEIRANPDLTPEEVAALRERAVDEMVEVRQRALNELYKAGASIDELAEASERLRRVFDEARARLDAAAAEHLAAR
B5: traf2_out_11_169_848 (protein)
chain: EEEEKNRKIIDKALELNDKAKEELRAHALALAKKAGLDTAAVEAIFEANKGKSLSAVAAALIAWFKAQGKDAEAAAVEAKYEELKEKINKEMTKFLKELE
B6: traf2_out_6_169_2491 (protein)
chain: SMAEELKKEAERHLKTAKELYEIAKTIYNQAINNKNYENIDDYIEALETIKNAYKHHYDKAIEYYKKLGNEEEAEKLEKEKEKKLKEIDEMIKKLKELKK
B7: traf2_out_14_17_1291 (protein)
chain: DIIEKLEEILKTAKELAKKYPELKLELTQLERKAESALVLAEMYEEDPSYKPELIQGLKNLIKLAKEVAEKLKPISAEAVKKLEEMEETAKEILKEVEAE
B8: traf2_out_20_3_2179 (protein)
chain: EELEEELEEELEEALELIKEAAKLADEETAKKLEELAERLKESRELSYEDRLVELSEIRRELLELAEAAKAAGKEELAAVLEEAAEELNEAMNLVYEIIE
B9: traf2_out_20_38_2003 (protein)
chain: SEEEEEERKLEEIIEVANEAYDEATERIAAMVAAGKTVEEIAAEVRAEVTRLLDAAGLEEERDELLADIDRALASPNALRLFARILARARALVKQKELNK
B10: traf2_out_20_38_2002 (protein)
chain: SMEEEEEERLKEIIDVANEAYDEATERIEALRAAGKSVEEIAAIVRAEVAELLDAAGLEEERDELLADIDRALSSPDALRLFARILARARALVKQKELNE
B11: traf2_out_13_95_1094 (protein)
chain: SKEVAEKIMEIADKMLDESLEVLKKLLEEMKKKGKLEEEIKEVLELAENQSINEAIHKLKELAKKYPEVKELLEKAIEELEEIRRKAGKEVAKILKEEKE
B12: traf2_out_8_174_2572 (protein)
chain: DEEKRLKVVADFSTEMADILDEFEEELKKASDLPLEELKKKAEELKKEALEKIDKLKKEWEAKVDEETAKLVQRAANSAKQQIENMAKGAILRKELEDAA
B13: traf2_out_16_177_1462 (protein)
chain: ELDKIMDRIVVLSKIKRAAEYAIENKKEEAEKYLKEAEKEAEEAGDEEGLKKIKELKELMEKNTEEAKKKLKELAKEAQKEAGKLVDEAEALLKARAAAE
B14: traf2_out_20_38_2031 (protein)
chain: SEEEEEKKRLEEAIKVANDAYDRYTERFAALRAAGRTVEEMAAETRAEVRELLTAAGLEEEAEELIADIDLALGSPEAERLLVRILARAEALVWQKKKNE
B15: traf2_out_11_169_830 (protein)
chain: EEAEKNRKINDFALELEEKAKEEFKKFVLELAKEEGLDVEEIKKIFEENKNKSLSAIAAAVIEYFKSKGKEEAAEKVLKKYEELKEKINKEATEKIKELE
B16: traf2_out_6_156_2413 (protein)
chain: MVEKIFEETLKKVEELIKKLSKASEEKKISYISKIAGTVYKALQQLREAGASLEEIKEFSERLKKEIEKLLKEAGLDEKTRNLVLSSVNAVFTVAIEEAK
B17: traf2_out_18_167_1822 (protein)
chain: SAETEAEIERLTDELVRVSEIRRLALLALEALRTDPAAADAARDALIAALNEVPEFRPDAAALRAAPRAELPALLERIAERAQRRAQELYERREELKKKQ
B18: traf2_out_3_89_2308 (protein)
chain: MEERKKTIEEMEKQMEAYVKGFEKSAKFVAKQMLADGMSLDTLRGVLEAAKSALLEVLRETAKERGLSEEEIEKLLKKAEEELNKVVDEVVADAAAKRAA
B19: traf2_out_6_156_2410 (protein)
chain: MVDAIFKEALEKIEKEIKKLSEASEEKKIKYISNIAGTVYRALQQLRDAGASLAEIEAFAKKLKAEIEKKLKEAGLPEDTINLVLSSINAVFDVAIADAK
B20: traf2_out_13_95_1152 (protein)
chain: SKELAEKINQIADDMLDQVEAKLQALLEKMKAAGKGVEEVQKALDLARYRSVNEAIALLEELSKKYPEFKELFDATIKEIKAIIREAGRKVAELIKEEEA
B21: traf2_out_11_131_656 (protein)
chain: MDAVAMAESAAERVDERLEIAKTLSPEERLRLARQSLDSLEALAEYLKEHVKEMSKEDVEKAAKILRESAEKILEFSPEVEEEAKEVEEAIKKLLEAAKA
B22: traf2_out_20_38_2032 (protein)
chain: SEEEEEERRLEEAIEVANEAYDRYTARFEEWQAAGKTVEEIAEETKKEVKELLEKAGLEEEAKILIEDIDLALSSPDAVRLLVRILARAEALVWQKEKEK
B23: traf2_out_19_16_1989 (protein)
chain: SKEEAEKLKKEMNKYLDEALELAKEAVENLDELSREELMDKLVEISELMRKAKELLQKYLELNKDDEEERKKVTEEFDKKYDEIMKLMTIIVKKIEELLK
B24: traf2_out_11_155_670 (protein)
chain: SEKQKLNNELVNELTEIADELKEKVEKILKEAAAAHPEHAEELAAVIASGKTLSGRSFARLAAQKFRELGLEEEAKKVEELLEEAQKKMNEVVKKYEEKL
B25: traf2_out_3_89_2310 (protein)
chain: GAERERTIEEMRREMERYIRGFRKSAERVAKEMLEDGMSLETLRGVLEAAKSALLEVLRERMRERGLSEEEIEELLEEAGRELDKVVEEVVAEAEERRKA
B26: traf2_out_17_162_1600 (protein)
chain: SELEKFKEKIEKELEELEKERKELEKKLKEIDSLSKEELTDLLVEASEKRRKALELLEKLEENKEKLDKEFYEKYKKRAEEIAEEFQRIANEIMKKLEEK
B27: traf2_out_20_38_2010 (protein)
chain: SEEEKEKEKLEKLVEVANEAYDKYSAEFEKWKAEGKTVEEIAEEVKKRVKEKLSAAGLEEEAKILIEDIDLALSSPNAWRLLVRTLARADALVKQKELNK
B28: traf2_out_17_162_1551 (protein)
chain: SALEEELERLEEELRRLEEELERLKKELENLEKKSKEELTDLLVEASEARRRARELAERLRELEPLIGEERAGELRERAEEIAEELQRIANKIYKELEKK
B29: traf2_out_20_38_2037 (protein)
chain: SEEEEEEKKLQEVIDVANEALDKYEKKIAEWKAEGKTVEEIAEAAKEEVRRLLEEVGLEEEAEILVEDIDRALSSPDAERLIARILARAVALVKQKELNK

Target: T1, TRAF2, Q12933
Test: median log2 fold change of GCK-ALFA target abundance (FLAG IP / Myc IP barcode read proportion) (log2 ratio); each designed protein is fused to an ALFA-tag nanobody in HEK293 cells to bring the named protein to FLAG-tagged glucokinase (GCK); Myc marks an untargeted standard; higher = target protein stabilised (more abundant)
Conditions: target protein: 3xFLAG-MCP-GCK-ALFA reporter; HEK293 landing pad (RPLP)
Summary of the method: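 An ALFA-nanobody-fused binder library was recombined into HEK293 landing-pad cells and induced with 2 μg mL^−1 doxycycline. Cells were transfected with a plasmid expressing a FLAG-tagged target and a Myc-tagged standard. After 48 h, lysates underwent anti-FLAG and anti-Myc immunoprecipitation, and circular RNA barcodes were reverse transcribed, amplified and sequenced. Target abundance is the per-binder median log2 ratio of FLAG to Myc barcode read proportions. Barcodes needed ≥10^−7 proportion in both replicates, binders ≥3 barcodes per replicate, and a 10^−6 pseudocount was added; the two replicates were pooled.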

Row | Binder | median log2 fold change
1 | B1 | 0.0548
2 | B2 | -0.187
3 | B3 | 0.0712
4 | B4 | -0.0195
5 | B5 | -0.138
6 | B6 | -0.373
7 | B7 | 0.128
8 | B8 | -0.145
9 | B9 | -0.767
10 | B10 | -1.43
11 | B11 | -0.0821
12 | B12 | 0.209
13 | B13 | -0.0546
14 | B14 | -0.852
15 | B15 | 0.00164
16 | B16 | 0.231
17 | B17 | 0.336
18 | B18 | -0.103
19 | B19 | 0.298
20 | B20 | -0.574
21 | B21 | 0.344
22 | B22 | -1.23
23 | B23 | 0.137
24 | B24 | 0.263
25 | B25 | -1.13
26 | B26 | 0.0488
27 | B27 | -1.49
28 | B28 | 0.0543
29 | B29 | -1.45

Source: the supplement of paper PMC12632987
